From PubChem BioAssay AID1259343 (VanderVen Lab, College of Veterinary Medicine, Cornell …, 2017)
The campaign covered roughly 6,200 compounds. About 2,900 (47%) were called active. Cut-off read from the data, not from the text of the source: active = inhibition above about 50%; inactive = the rest. So high a share suggests a set chosen from earlier hits. This is one part of the list.

assay: Mycobacterium tuberculosis growth inhibition, primary screen (AID 1259343); details: inhibition: at 10 µM, hits give high values; outcome: 10 uM

| Compound | inhibition |
| --- | --- |
| COc1cc(C(=O)Nc2cc(Cl)ccc2N2CCSCC2)ccc1C | 12.9% (inactive) |
| CC(C)OC(=O)c1ccc(COc2ccc(C(C)(C)C)cc2)o1 | 75.8% (active) |
| COc1ccc(Cl)c(NS(=O)(=O)c2cnc(Cl)n2C)c1 | 25.9% (inactive) |
| Cc1c(Cl)c(=O)oc2cc(O)ccc12 | -23% (inactive) |
| O=S(=O)(c1cc(Br)ccc1Br)N1CCCc2ccccc21 | 7.14% (inactive) |
| FC(F)(F)c1ccc2c(c1)Oc1sc(Cl)cc1NC2=S | 92% (active) |
| COc1cc(F)ccc1Oc1ccc2c(C3CC3)noc2n1 | 47.7% (inactive) |
| O=S(=O)(Nc1cc(Cl)ccc1Cl)c1ccc(Cl)cc1 | 64.6% (active) |
| CO[C@H]1C=CO[C@@]2(C)Oc3c(C)c(O)c4c(O)c(c5c(nc6cc(C)ccn65)c4c3C2=O)NC(=O)C(C)=CC=C[C@H](C)[C@H](O)[C@@H](C)[C@@H](O)[C@@H](C)[C@H](OC(C)=O)[C@@H]1C | 98.5% (active) |
| COc1ccc(OCCCOc2cccc(Cl)c2Cl)cc1 | 18.8% (inactive) |
| CC1=CC(=O)c2c(O)cccc2C1=O | 102% (active) |
| CC(C)CCn1c(SCC(=O)NC(C)(C)C)nc2cc(Cl)ccc2c1=O | 88.4% (active) |
| O=C(Cc1cc(-c2cc3ccccc3o2)on1)Nc1cccc(F)c1 | 38.6% (inactive) |
| Clc1ccccc1-c1nc2c(NCCc3ccccc3)nccc2[nH]1 | 60.4% (active) |
| O=C(Nc1ccc(Oc2cccnc2)cc1)C1CCN(Cc2cc(Cl)ccc2O)CC1 | 77.8% (active) |
| Cc1cc(=O)[nH]c(-n2nc(C3CC3)cc2NC(=O)c2ccccc2C(F)(F)F)n1 | 99.9% (active) |
| Clc1cccc(C2CCN(Cc3nc(COc4ccccc4)no3)C2)c1 (stereo unspecified) | 92.9% (active) |
| O=c1nc(/C=C/c2cccc3ccccc23)cc(C(F)(F)F)[nH]1 | -5.05% (inactive) |
| O=C(CC1CC2CCC1C2)N1CCN(c2ccccc2O)CC1 (stereo unspecified) | 85.9% (active) |
| Cc1ccc2nc(C3CCN(c4nncc(-c5ccc(Cl)cc5)n4)CC3)[nH]c2c1 | 37.6% (inactive) |
| CC(C)c1cc(C(=O)N2CCCC(C(=O)Nc3cccc(-c4ccc(F)cc4)c3)C2)on1 (stereo unspecified) | 83.1% (active) |
| Cc1cccc(-n2cc(CNCC3CCCO3)c(-c3cccc(F)c3)n2)c1 (stereo unspecified) | inactive |

| Compound | inhibition |
| --- | --- |
| CCCOc1ccc(C2c3c(oc4ccc(C)cc4c3=O)C(=O)N2c2nccs2)cc1 (stereo unspecified) | -18.8% (inactive) |
| S=c1[nH]nc(COc2ccccc2Cl)o1 | -28.9% (inactive) |
| Fc1ccccc1OCC1CCCN(Cc2nc(-c3cccs3)no2)C1 (stereo unspecified) | 47% (inactive) |
| c1ccc(CCc2cn(CC3COc4ccccc4O3)nn2)cc1 (stereo unspecified) | 55.8% (active) |
| COc1ccc(OC)c(C(=O)c2coc3ccc(OC)cc23)c1 | 17.3% (inactive) |
| COc1ccc(Cc2[nH]n3c(=O)cc(C)nc3c2-c2ccccc2)cc1 | 37.9% (inactive) |
| CCOc1ccc(NC(=O)c2ccc(Br)s2)cc1 | 8.86% (inactive) |
| O=C(OCc1cc2c(cc1Br)OCO2)c1cccc(O)c1 | -12.8% (inactive) |
| Cc1ccn2c(=O)nc(SCc3cccc(Cl)c3)nc2c1 | 86.3% (active) |
| O=S(=O)(Nc1ccc(F)cc1F)c1cccc(F)c1 | -36.4% (inactive) |
| O=C(COn1nnc2ccc(C(F)(F)F)cc21)NC12CC3CC(CC(C3)C1)C2 | 21.7% (inactive) |
| Brc1ccc(-c2ccc(Br)cc2)cc1 | 38.3% (inactive) |
| COC(=O)CC(=O)N1CCC(Cc2ccc(-c3ccccc3)cc2)CC1 | 87% (active) |
| Oc1c(Cl)cc(Cl)cc1C=NNc1nc2ccccc2s1 | 101% (active) |
| COCC(C)Nc1ncnc2c1c(-c1ccccc1)cn2-c1ccc(F)cc1 (stereo unspecified) | 72.1% (active) |
| O=[N+]([O-])c1ccc(C=Nn2cnn(Cc3ccccc3Cl)c2=S)o1 | 43.5% (inactive) |
| N#Cc1ccc(NC(=O)Cc2cccc(C(F)(F)F)c2)cc1Cl | 8.71% (inactive) |
| Clc1ccc(NN=C2CCN(Cc3ccccc3)CC2)cc1 | 94.7% (active) |
| Fc1ccc(-n2nnc3c(SCc4cccc(F)c4)ncnc32)cc1 | -31.5% (inactive) |
| COc1cccc(Nc2nc(C(N)Cc3ccc(Cl)cc3)cs2)n1 (stereo unspecified) | 80.4% (active) |
| COc1ccc(C(N)=S)cc1 | 68.6% (active) |
| CC1Cc2cc(-c3cc(CC(=O)NCc4ccco4)no3)ccc2O1 (stereo unspecified) | 92.3% (active) |

| Compound | inhibition |
| --- | --- |
| Cc1c(NC(=S)NCc2ccccn2)c(=O)n(-c2ccccc2)n1C | 92.7% (active) |
| O=C(O)c1cc[c]([Hg][Cl])cc1 | 33.6% (inactive) |
| CCCOC1CCCN(Cc2nc(-c3cccc(Cl)c3)no2)C1 (stereo unspecified) | 68.8% (active) |
| O=C(Nc1ccc(Oc2ccccc2)nc1)C1CCN(C(=O)C2=CCCC2)CC1 | 44% (inactive) |
| COc1ccc(-c2nc(CN3CCN(c4ccc(C)cc4C)CC3)c(C)o2)cc1 | 67.6% (active) |
| COc1ccc(F)c(-c2cc(C(=O)NC3CC3)ccn2)c1 | 82.8% (active) |
| Cc1sc2ncnc(SCC(=O)c3ccc(Cl)s3)c2c1C | 13.9% (inactive) |
| c1ccc2sc(Sc3ncnc4sccc34)nc2c1 | 59.5% (active) |
| O=[N+]([O-])c1c(Sc2nnnn2-c2ccccc2)nc2sccn12 | 99.2% (active) |
| Cc1cc(=O)[nH]c(-n2nc(C3CC3)cc2NC(=O)c2ccc(F)c(F)c2)n1 | 99.9% (active) |
| CN(C)c1ccc2cc(NC(=O)C3CC(=O)N(C4CCCC4)C3)ccc2n1 (stereo unspecified) | 87.7% (active) |
| O=C1C=C(O)c2ccccc2C1=O | 53.8% (active) |
| CN(c1cccc(O)c1)S(=O)(=O)c1ccc2c(c1)OCCCO2 | 52.4% (active) |
| Cc1nn(C(C)(C)C)c(C)c1C(=O)NCC1CCCCCCC1 | 80.2% (active) |
| Cn1ncc(NCc2ccc(-c3ccc4c(c3)CCO4)cc2)c(Cl)c1=O | 68.8% (active) |
| O=S(Cc1cccc(C(F)(F)F)c1)Cc1ccc(Cl)cc1Cl (stereo unspecified) | 42.1% (inactive) |
| CC(C)(C)OC(=O)N1CCc2cc(NC(=O)C(=O)NC3CC3)ccc21 | 74.5% (active) |
| c1ccc(-c2cc(NCCCn3ccnc3)n3ncc(-c4ccccc4)c3n2)cc1 | -16.1% (inactive) |
| Cc1cccc(COc2ccc3c(C4CC4)noc3n2)c1 | 56% (active) |
| CN(C(=O)CSc1nc2sc3c(c2c(=O)n1C)CCCC3)C1CCCCC1 | 18.9% (inactive) |
| CCCc1nnc(NC(=O)CC(=O)Nc2ccccc2C(=O)O)s1 | 9.89% (inactive) |
| CCOc1ccc(N2C(=O)C3N=NN(Cc4cccc(C)c4)C3C2=O)cc1 (stereo unspecified) | 78.4% (active) |
